Test [1] in a line: qHTS assay to identify small molecule antagonists of the glucocorticoid receptor (GR) signaling pathway - cell viability counter screen (AID 720693). Note: nearly all actives have a fitted effect of over 55% in size.
Test [2] can be described thus: qHTS assay for identifying genotoxic compounds that show differential cytotoxicity against isogenic chicken DT40 cell lines with known DNA damage response pathways - wild type cell line (AID 743012). Note: nearly all actives have a fitted effect of over 60% in size. Note: potency is the fitted concentration of half-maximal effect. Put shortly: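 Quantitative HTS on parental DT40 cells: 40 h compound treatment at 37 C/5% CO2, with viability then determined by CellTiter-Glo luminescence. Values serve as the DNA repair-proficient reference for differential cytotoxicity.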
On the technique in general: qHTS replaces the single test concentration by a dilution series.

Test [3] is described as follows: qHTS assay for identifying genotoxic compounds that show differential cytotoxicity against isogenic chicken DT40 cell lines with known DNA damage response pathways - Rad54/Ku70 mutant cell line (AID 743015). Note: nearly all actives have a fitted effect of over 60% in size. Note: potency is the fitted concentration of half-maximal effect.
Test [4] can be described thus: qHTS assay to identify small molecule antagonists of the androgen receptor (AR) signaling pathway - cell viability counter screen (AID 743033; note: nearly all actives have a fitted effect of over 45% in size; note: potency is the fitted concentration of half-maximal effect).
Test [5] is described as follows: qHTS assay to identify small molecule antagonists of the androgen receptor (AR) signaling pathway using the MDA cell line - cell viability counter screen (AID 743041; note: nearly all actives have a fitted effect of over 45% in size; note: potency is the fitted concentration of half-maximal effect). Put shortly: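 Same-well cytotoxicity was assessed by CellTiter-Fluor in MDA-kb2 AR-luc cells after 16 h of compound treatment under R1881 agonism.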
Test [6] in a line: qHTS assay to identify small molecule antagonists of the thyroid receptor (TR) signaling pathway - cell viability counter screen (AID 743064). Note: nearly all actives have a fitted effect of over 50% in size. Note: potency is the fitted concentration of half-maximal effect. The gist of the method:
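Rat GH3 pituitary tumor cells stably expressing two TR response elements driving luciferase were plated, rested 4 h, then dosed with library compounds and T3 (1 nM final). After 23.5 h at 37 °C, CellTiter-Fluor was added for 30 min and fluorescence recorded.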

Test [7] in a line: qHTS assay to identify small molecule antagonists of the thyroid receptor (TR) signaling pathway (AID 743065). Note: nearly all actives have a fitted effect of over 55% in size. Note: potency is the fitted concentration of half-maximal effect. The gist of the method: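 GH3.TRE-Luc rat pituitary cells (two TREs driving luciferase) were dosed with compound, then stimulated with 1 nM T3 (final) for 23.5 h at 37 C. ONE-Glo luminescence was the read-out, with CellTiter-Fluor fluorescence as the cytotoxicity counter-screen.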

Test [8] has as its system thyroid hormone receptor (rat, GH3 cells). In words: qHTS assay to identify small molecule agonists of the thyroid receptor (TR) signaling pathway (AID 743066; calls by dose curve).
The nature of test [9]: qHTS assay to identify small molecule antagonists of the estrogen receptor alpha (ER-alpha) signaling pathway - cell viability counter screen (AID 743074; calls by dose curve;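 note: HEK293 cells carrying ER-alpha-UAS-bla reporter stimulated with 17beta-estradiol; nearly all actives have a fitted effect of over 45% in size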; note: potency is the fitted concentration of half-maximal effect).
Test [10] in a line: qHTS assay to identify small molecule antagonists of the estrogen receptor alpha (ER-alpha) signaling pathway using the BG1 cell line - cell viability counter screen (AID 743081).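 Note: compound given together with 17beta-estradiol as the ER stimulus; nearly all actives have a fitted effect of over 45% in size.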 Note: potency is the fitted concentration of half-maximal effect.
The target of another test is Aromatase (Homo sapiens) (UniProt P11511). In words: qHTS assay to identify aromatase inhibitors (AID 743083). Note: nearly all actives have a fitted effect of over 55% in size. Note: potency is the fitted concentration of half-maximal effect.
The nature of test [11]: qHTS assay for identifying genotoxic compounds that show differential cytotoxicity against isogenic chicken DT40 cell lines with known DNA damage response pathways - Rev3 mutant cell line (AID 743014). Note: nearly all actives have a fitted effect of over 55% in size. Note: potency is the fitted concentration of half-maximal effect.
In test [12] the target is Estrogen receptor (Homo sapiens) (UniProt P03372). Nature of the test: qHTS assay to identify small molecule antagonists of the estrogen receptor alpha (ER-alpha) signaling pathway (AID 743069; active = well fitted curve in the direction sought with a large enough effect in the signal ratio in the repeat runs, not every such curve was filed as active; inconclusive = weak or mixed curves, or effect the other way; inactive = no such curve, though single readings can be large or run the other way; the % refers to the signal ratio; note: potency is the fitted concentration of half-maximal effect). The gist of the method:
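Reporter cells (ER-alpha-bla, HEK293 background) are conditioned overnight in stripped-serum medium (2% charcoal-stripped FBS). Compound and 17beta-estradiol exposure runs 18 hr at 37C, 5% CO2.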

The target is the same in test [13]. In words: qHTS assay to identify small molecule agonists of the estrogen receptor alpha (ER-alpha) signaling pathway (AID 743075; calls by dose curve;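 note: HEK293 GripTite cells with ER-alpha and UAS-driven beta-lactamase reporter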).
For test [14] the target is unchanged. In words: qHTS assay to identify small molecule agonists of the estrogen receptor alpha (ER-alpha) signaling pathway using the BG1 cell line (AID 743079). Note: nearly all actives have a fitted effect of over 20% in size.
The nature of test [15]: qHTS assay to identify small molecule antagonists of the estrogen receptor alpha (ER-alpha) signaling pathway using the BG1 cell line (AID 743080; calls by dose curve;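 note: BG1 cells stimulated with 17beta-estradiol alongside compound; nearly all actives have a fitted effect of over 25% in size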; note: potency is the fitted concentration of half-maximal effect). The gist of the method:
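Luciferase inhibition measured with ONE-Glo after 30 min at RT in BG1Luc4E2 cells given test compounds and 17beta-estradiol for 21.5 h at 37 C; CellTiter-Fluor viability read in the same wells beforehand.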

Test [16] deals with Androgen receptor (Homo sapiens) (UniProt P10275). Nature of the test: qHTS assay to identify small molecule antagonists of the androgen receptor (AR) signaling pathway (AID 743035; active = well fitted inhibition curve with a large enough effect in the signal ratio in the repeat runs, not every such curve was filed as active; inconclusive = weak or mixed curves, or effect the other way; inactive = no such curve, though single readings can be large or run the other way; the % refers to the signal ratio; note: potency is the fitted concentration of half-maximal effect). The gist of the method: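 Cell line: GeneBLAzer AR-UAS-bla GripTite (HEK293). Stimulus: R1881 added after compound. Exposure: 16 h, 37C, 5% CO2. Readout: LiveBLAzer B/G FRET fluorescence after 2 h at room temperature.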

Test [17] has the same target. In words: qHTS assay to identify small molecule agonists of the androgen receptor (AR) signaling pathway (AID 743036; active = well fitted activation curve with a large enough effect in the signal ratio in the repeat runs, with a control signal flat, not every such curve was filed as active; inconclusive = weak or mixed curves, or effect the other way; inactive = no such curve, though single readings can be large or run the other way; the % refers to the signal ratio). Put shortly:
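Quantitative HTS of the Tox21 10K library in HEK293 cells bearing a stably integrated UAS-controlled beta-lactamase reporter. Compound exposure lasted 16 h at 37C. Reporter activity was detected by FRET substrate fluorescence after 2 h at room temperature.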

For test [18] the target is unchanged. Nature of the test: qHTS assay to identify small molecule agonists of the androgen receptor (AR) signaling pathway using the MDA cell line (AID 743040; note: nearly all actives have a fitted effect of over 20% in size). The gist of the method: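 Human breast carcinoma MDA-kb2 reporter cells (MMTV-luc, AR/GR elements) were treated for 16 h at 37C in 0% CO2 following a 5 h settling period. Signal was quantified by ONE-Glo luminescence.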

Test [19] has the same target. Nature of the test: qHTS assay to identify small molecule antagonists of the androgen receptor (AR) signaling pathway using the MDA cell line (AID 743042; note: nearly all actives have a fitted effect of over 55% in size; note: potency is the fitted concentration of half-maximal effect). Put shortly:
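MDA-kb2 breast carcinoma cells carrying MMTV-luciferase (AR/GR responsive) were co-treated with compounds and the agonist R1881 for 16 h at 37C. Inhibition read as ONE-Glo luminescence; CellTiter-Fluor fluorescence measured in parallel for cytotoxicity.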

This note sets out measurements from PubChem BioAssay (Tox21).

Values joined by “and” are separate entries in the source; they are usually repeats but may differ in a detail not shown here. Identical values can stand only once. Active and inactive are the calls of the source. Unless noted, calls come from the whole dose curve; as a rule, active = well fitted curve in the direction sought with a large enough effect in the repeat runs; inconclusive = weak or mixed curves; inactive = no such curve, though single readings can be large; an effect the other way counts as inactive or inconclusive.

Chain of Estrogen receptor (Homo sapiens) (P03372 whole entry, looked up): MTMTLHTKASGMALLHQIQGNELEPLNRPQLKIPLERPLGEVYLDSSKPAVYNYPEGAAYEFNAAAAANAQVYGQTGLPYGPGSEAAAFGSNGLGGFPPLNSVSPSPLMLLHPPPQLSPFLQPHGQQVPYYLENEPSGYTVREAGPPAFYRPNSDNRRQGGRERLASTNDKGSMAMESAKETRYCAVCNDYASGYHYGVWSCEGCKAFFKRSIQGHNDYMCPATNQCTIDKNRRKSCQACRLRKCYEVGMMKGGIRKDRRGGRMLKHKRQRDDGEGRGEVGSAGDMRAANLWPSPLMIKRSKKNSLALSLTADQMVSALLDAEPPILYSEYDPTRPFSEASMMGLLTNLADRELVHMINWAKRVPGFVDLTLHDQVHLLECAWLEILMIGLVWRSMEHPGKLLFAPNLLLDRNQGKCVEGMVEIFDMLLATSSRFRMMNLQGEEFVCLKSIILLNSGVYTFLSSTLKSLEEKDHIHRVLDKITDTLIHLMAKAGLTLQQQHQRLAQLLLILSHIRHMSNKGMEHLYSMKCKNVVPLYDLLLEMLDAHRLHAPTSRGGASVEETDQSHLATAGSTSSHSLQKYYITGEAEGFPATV
Chain of Aromatase (Homo sapiens) (P11511 whole entry, looked up): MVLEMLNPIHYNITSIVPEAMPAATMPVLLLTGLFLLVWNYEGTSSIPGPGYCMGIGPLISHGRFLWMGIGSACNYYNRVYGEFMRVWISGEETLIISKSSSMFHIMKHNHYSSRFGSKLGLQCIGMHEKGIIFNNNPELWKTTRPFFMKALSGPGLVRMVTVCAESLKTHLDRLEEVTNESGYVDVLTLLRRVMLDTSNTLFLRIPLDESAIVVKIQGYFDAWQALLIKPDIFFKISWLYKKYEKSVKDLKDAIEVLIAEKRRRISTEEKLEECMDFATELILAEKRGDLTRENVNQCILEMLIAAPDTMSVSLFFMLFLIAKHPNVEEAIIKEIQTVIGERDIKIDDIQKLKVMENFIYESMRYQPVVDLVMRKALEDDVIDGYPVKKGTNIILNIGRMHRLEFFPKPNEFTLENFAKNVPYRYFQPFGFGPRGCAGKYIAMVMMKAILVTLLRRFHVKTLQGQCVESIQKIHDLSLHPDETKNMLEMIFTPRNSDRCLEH
Chain of Androgen receptor (Homo sapiens) (P10275 whole entry, looked up): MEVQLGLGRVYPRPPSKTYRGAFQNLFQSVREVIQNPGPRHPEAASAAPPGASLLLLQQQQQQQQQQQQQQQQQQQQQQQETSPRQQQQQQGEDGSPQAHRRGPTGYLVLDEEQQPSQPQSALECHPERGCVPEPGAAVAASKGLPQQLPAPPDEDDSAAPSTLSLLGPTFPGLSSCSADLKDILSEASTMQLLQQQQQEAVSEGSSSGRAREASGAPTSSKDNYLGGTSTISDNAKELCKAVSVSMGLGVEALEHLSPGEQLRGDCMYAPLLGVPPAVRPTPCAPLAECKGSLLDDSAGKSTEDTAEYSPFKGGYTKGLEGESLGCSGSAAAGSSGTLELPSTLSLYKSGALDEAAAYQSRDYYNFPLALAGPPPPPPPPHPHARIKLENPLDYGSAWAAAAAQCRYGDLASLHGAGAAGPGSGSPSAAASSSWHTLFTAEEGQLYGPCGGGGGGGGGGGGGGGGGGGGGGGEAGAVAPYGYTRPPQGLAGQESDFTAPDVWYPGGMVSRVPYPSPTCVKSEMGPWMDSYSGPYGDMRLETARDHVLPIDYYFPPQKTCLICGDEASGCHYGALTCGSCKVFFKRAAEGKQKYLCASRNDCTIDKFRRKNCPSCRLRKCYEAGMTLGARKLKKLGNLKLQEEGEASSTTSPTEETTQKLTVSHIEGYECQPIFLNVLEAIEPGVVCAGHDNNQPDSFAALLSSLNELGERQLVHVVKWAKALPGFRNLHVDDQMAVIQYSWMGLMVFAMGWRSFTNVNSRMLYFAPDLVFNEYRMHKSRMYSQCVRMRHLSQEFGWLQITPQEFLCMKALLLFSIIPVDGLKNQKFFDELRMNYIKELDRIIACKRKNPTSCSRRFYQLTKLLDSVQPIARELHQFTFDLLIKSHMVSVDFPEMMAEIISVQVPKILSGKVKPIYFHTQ

With `Cc1ccccc1CCl`, the Potency result in test [1], in [2], in test [3], in test [4], in test [5] and in [6] was “inactive” in each case. Further, the Potency result (in test [7]; in test [8]; in test [9]; in [10]; in the test with Aromatase (Homo sapiens)) was “inactive” each time.

Regarding `COc1cc(Cl)c(OC)cc1Cl`, the Potency result in [1], in test [11], in test [4], in test [5], in test [7] and in test [8] was “inactive” in each case. Further, the Potency entry in [12], in test [9], in [13], in [14], in test [15] and in test [10] was “inactive” each time. The Potency entry in the test with Aromatase (Homo sapiens) is “inactive”.

Regarding `O=C1C(Cl)C(CCl)CN1c1cccc(C(F)(F)F)c1` (stereo not drawn), the Potency result in test [1], in [11], in test [3], in [18], in test [19] and in test [6] was “inactive” each time. Besides, the Potency result (in test [7]; in test [8]; in test [9]; in test [10]; with Aromatase (Homo sapiens)) was “inactive” in each case. Besides, the Potency in [16] is 24.5 µM (active). In addition, the outcome in test [17] was inactive.

As for `CC(C)=CCOc1c2occc2cc2ccc(=O)oc12`, the Potency entry in test [1], in test [4], in test [16], in [18], in [19] and in test [7] was “inactive” each time. The Potency entry in test [8], in [12], in [9], in test [13], in test [14] and in test [15] was “inactive” in each case. In addition, the Potency result with Aromatase (Homo sapiens) was “inactive”. The Potency in [2] was 26.6 µM (active). Also, the molecule was classed as inactive in test [17].

Regarding `Brc1ccc(Oc2ccccc2)cc1`, the Potency entry in test [1], in test [11], in test [5], in [6], in test [7] and in test [8] was “inactive” in each case. Besides, the Potency result in test [12], in test [9], in test [13], in test [14], in test [15] and in test [10] was “inactive” each time. The Potency entry with Aromatase (Homo sapiens) was “inactive”.

Consider `N#Cc1cc(I)c(O)c(I)c1`, for which the Potency is 68.6 µM (active) in test [11] and 49 µM (active) in test [4]. Moreover, the Potency result in test [18], in [8] and in test [10] was “inactive” in each case.

For the molecule `O=S1(=O)OC(c2cc(Br)c(O)c(Br)c2)(c2cc(Br)c(O)c(Br)c2)c2ccccc21`, the Potency in test [2] was 31.5 µM (active); in [11], 28.1 µM (active); in test [3], 25 µM (active); in test [5] it was 62.8 µM (active); in [6] it was 49.9 µM (active); in [7], 28.1 µM (active). Also, the Potency (in test [10]; with Aromatase (Homo sapiens)) was 22.3 µM (active) in each case. The Potency result in test [4], in test [18], in [8] and in test [13] was “inactive” in each case.

For the molecule `CN(C)c1ccc(N(C)C)cc1`, the Potency result in test [1], in [8], in test [13] and in test [10] was “inactive” each time.

In the case of `CCCC(Cn1cncn1)c1ccc(Cl)cc1Cl` (stereo not drawn), the Potency was 5.45 µM (active) in [2]; 6.11 µM (active) in test [11]; 10.9 µM (active) in [3]; 61.1 µM (active) in test [7]; 12.2 µM (active) with Aromatase (Homo sapiens). Besides, the Potency entry in test [8] and in test [10] was “inactive” each time.

Take `CC1(C)CCC(Cc2ccc(Cl)cc2)C1(O)Cn1cncn1` (stereo not drawn): the Potency in test [2] was 27.3 µM (active); in [11], 15.4 µM (active); in test [3], 27.3 µM (active); in test [7], 61.1 µM (active); in test [12] it was 61.6 µM [inconclusive] (active); in test [15], 61.1 µM (active). Also, the Potency with Aromatase (Homo sapiens) was 30.6 µM (active). Further, the Potency entry in test [8], in [9], in test [13] and in [10] was “inactive” each time.

As to `O=C(Nc1ccccc1)Nc1ccnc(Cl)c1`, the Potency in test [2] is 17.2 µM (active); in test [11], 15.4 µM (active); in [3] it was 13.7 µM (active); in test [4], 38.9 µM (active); in test [19] it was 30.6 µM (active); in test [12], 13.8 µM [inconclusive] (active). In addition, the Potency with Aromatase (Homo sapiens) is 54.5 µM (active). In addition, the Potency entry in test [18], in [8], in test [9], in [13] and in test [10] was “inactive” each time.

Regarding `CCCN(CC1CC1)c1c([N+](=O)[O-])cc(C(F)(F)F)cc1[N+](=O)[O-]`, the Potency entry in test [2], in test [11], in [3], in [5], in test [8] and in [12] was “inactive” throughout. Also, the Potency entry (in test [9]; in test [13]; in [14]; in test [15]; in test [10]; with Aromatase (Homo sapiens)) was “inactive” throughout.

On to `O=C(CCl)c1ccc(Cl)cc1Cl`, for which the Potency in test [2] is 668 nM (active) and 1.72 µM (active); in test [11], 1.06 µM (active) and 2.73 µM (active) and 17.1 µM (active); in [3], 944 nM (active) and 2.43 µM (active); in test [9] it was 38.9 µM (active). Besides, the Potency entry in [4], in [18], in test [19], in [8], in [12] and in [13] was “inactive” throughout. For the same molecule, the Potency result (in test [14]; in test [15]; in [10]; in the test with Aromatase (Homo sapiens)) was “inactive” in each case. Besides, the result in test [17] was inactive.
